Assay results reported in the supplement of paper PMC13380429.

System: Vero E6 infected with SARS-CoV-2
Assay: inhibition of SARS-CoV-2 cytopathic effect; higher = more antiviral protection, active = above 15
Details: 48 h

Measured: inhibition of SARS-CoV-2 cytopathic effect

c1nc2c(NC3CCCCC3)nc(Nc3ccc(N4CCOCC4)cc3)nc2[nH]1 [reversine]
inactive: 1 nM 3.13% | 8.33 nM 6.21% | 100 nM 1.52% | 833.33 nM -0.29% | 10000 nM -7.06%

Cn1cc(/C=C2\C(=O)Nc3cccnc32)c2ccccc21
inactive: 1 nM -2.16% | 8.33 nM -2.36% | 100 nM 2.94% | 833.33 nM 0.64% | 10000 nM 4.71%

Cc1cc(C)c2c(N)c(C(=O)NCc3ccc(Cl)cc3)sc2n1
inactive: 1 nM 1.18% | 8.33 nM -1.88% | 100 nM -0.97% | 833.33 nM -0.85% | 10000 nM 0.14%

N#CC(c1ccccc1)(c1ccccc1)c1ccccc1Cl
inactive: 1 nM 2.09% | 8.33 nM 1.23% | 100 nM 3.05% | 833.33 nM 3.49% | 10000 nM 3.88%

C=C1CCN([C@H](C)[C@](O)(Cn2cncn2)c2ccc(F)cc2F)CC1 [efinaconazole]
inactive: 1 nM -0.21% | 8.33 nM 1.69% | 100 nM 0.85% | 833.33 nM 0.56% | 10000 nM 2.84%

Cc1ccc2c(-c3ccccc3)nc(=O)n(C(C)C)c2c1 [proquazone]
inactive: 1 nM 0.68% | 8.33 nM 0.21% | 100 nM -1.31% | 833.33 nM -2.03% | 10000 nM -0.55%

CCCC(=O)O[C@]1(C(=O)CO)CC[C@H]2[C@@H]3CCC4=CC(=O)CC[C@]4(C)[C@H]3[C@@H](O)C[C@@]21C [hydrocortisone-butyrate]
inactive: 1 nM -1.77% | 8.33 nM 1.01% | 100 nM 3.36% | 833.33 nM 5.42% | 10000 nM 0.11%

CC1(C)CN(C(=O)c2ccc(-c3cccc4nc(NC(=O)C5CC5)nn34)cc2)C1 [solcitinib]
inactive: 1 nM 0.35% | 8.33 nM 1.82% | 100 nM 2.28% | 833.33 nM 4.05% | 10000 nM 4.4%

CCC1(CC)C(=O)NC(=O)N(C)C1=O [metharbital]
inactive: 1 nM 0.2% | 8.33 nM 2.59% | 100 nM 1.14% | 833.33 nM 0.78% | 10000 nM 2.66%

NC(=O)c1ccc([N+](=O)[O-])cc1Cl [aklomide]
inactive: 1 nM -0.14% | 8.33 nM 0.27% | 100 nM 2% | 833.33 nM 1.45% | 10000 nM 0.79%

CN1CCCC(n2nc(Cc3ccc(Cl)cc3)c3ccccc3c2=O)CC1 (stereo not given) [azelastine]
inactive: 1 nM -1.24% | 8.33 nM -0.03% | 100 nM -3.43% | 833.33 nM -2.95% | 10000 nM -3.03%

O=C1Cc2cc(CCN3CCN(c4nsc5ccccc45)CC3)c(Cl)cc2N1 [ziprasidone]
inactive: 1 nM -0.08% | 8.33 nM -2.01% | 100 nM -0.35% | 833.33 nM 0.78% | 10000 nM -2.66%

CC(C)(N)c1cc(C(=O)N[C@@H]2CCc3ccc(Oc4ccnc5c4CCC(=O)N5)cc3C2)cc(C(F)(F)F)c1
inactive: 1 nM 0.3% | 8.33 nM 1.69% | 100 nM 1.9% | 833.33 nM -3.12% | 10000 nM -8.56%

CCCOC(C(=O)OC1CCN(C)CC1)(c1ccccc1)c1ccccc1 [propiverine]
inactive: 1 nM 0.57% | 8.33 nM 1.63% | 100 nM 0.85% | 833.33 nM -0.19% | 10000 nM 1.89%

O=C(O)c1ccc(-c2ccc3cc(O)c(C45CC6CC(CC(C6)C4)C5)cc3c2)cc1
inactive: 1 nM 5.35% | 8.33 nM 1.59% | 100 nM 3.64% | 833.33 nM 3.49% | 10000 nM 5.63%

CCOC(=O)C1=CCCC[C@H]1S(=O)(=O)Nc1ccc(F)cc1Cl [resatorvid]
inactive: 1 nM 1.61% | 8.33 nM 1.54% | 100 nM 3.21% | 833.33 nM 0.29% | 10000 nM -0.49%

O=S(=O)(O)c1ccc(O)cc1 [4-phenolsulfonic-acid]
inactive: 1 nM -2.47% | 8.33 nM 0.25% | 100 nM 0.79% | 833.33 nM -2.18% | 10000 nM -0.48%

Oc1cc(O)c2cc(O)c(-c3cc(O)c(O)c(O)c3)[o+]c2c1 [delphinidin]
inactive: 1 nM -3.03% | 8.33 nM -3.65% | 100 nM -0.94% | 833.33 nM -1.2% | 10000 nM -3.76%

CC(C)NC[C@@H](C(=O)N1CCN(c2ncnc3c2[C@H](C)C[C@H]3O)CC1)c1ccc(Cl)cc1
inactive: 1 nM -0.34% | 8.33 nM -0.39% | 100 nM -0.29% | 833.33 nM 2.69% | 10000 nM 1.98%

NS(=O)(=O)c1cc2c(cc1Cl)NC(C(Cl)Cl)NS2(=O)=O (stereo not given) [trichlormethiazide]
inactive: 1 nM -3.15% | 8.33 nM -5.19% | 100 nM -10.5% | 833.33 nM -3.29% | 10000 nM -8.52%

COc1cc(C[C@H](C)[C@H](C)Cc2ccc3c(c2)OCO3)ccc1O [macelignan]
inactive: 1 nM 0.71% | 8.33 nM -0.62% | 100 nM 0.01% | 833.33 nM 2.57% | 10000 nM 1.91%

CCN1C(=O)NC(c2ccccc2)C1=O (stereo not given) [ethotoin]
inactive: 1 nM 0.06% | 8.33 nM 4.06% | 100 nM 2.41% | 833.33 nM 2.46% | 10000 nM -0.15%

COc1cc2nc(N3CCN(C(=O)C4CCCO4)CC3)nc(N)c2cc1OC (stereo not given) [terazosin]
inactive: 1 nM 1.36% | 8.33 nM -0.59% | 100 nM -1.51% | 833.33 nM -0.05% | 10000 nM 1.35%

N=C(N)SCCc1c[nH]cn1 [imetit]
inactive: 1 nM -0.58% | 8.33 nM -0.44% | 100 nM -2.84% | 833.33 nM -2.2% | 10000 nM -1.05%

O=C(O)CC[C@H]1CC[C@@](c2cc(F)ccc2F)(S(=O)(=O)c2ccc(Cl)cc2)CC1
inactive: 1 nM -2.65% | 8.33 nM -0.66% | 100 nM -4.1% | 833.33 nM -7.63% | 10000 nM -8.12%

CS(=O)(=O)c1ccc(-c2cnc(NCc3ccco3)n3cnnc23)cc1
inactive: 1 nM 4.45% | 8.33 nM 2.39% | 100 nM 0.36% | 833.33 nM -0.76% | 10000 nM -0.13%

CNC(=O)c1cc(Oc2ccc(NC(=O)Nc3ccc(Cl)c(C(F)(F)F)c3)c(F)c2)ccn1 [regorafenib]
inactive: 1 nM 2.3% | 8.33 nM 3.25% | 100 nM 1.21% | 833.33 nM -1.69% | 10000 nM 2.67%

N=C(N)NCCC[C@H](NC(=O)c1sccc1NS(=O)(=O)c1cccc2nsnc12)C(=O)O
inactive: 1 nM -1.17% | 8.33 nM 0.96% | 100 nM 1.72% | 833.33 nM 0.4% | 10000 nM 1.98%

CN(C)Cc1cccc(N/C(=C2\C(=O)Nc3cc(C(N)=O)ccc32)c2ccccc2)c1
inactive: 1 nM -2.86% | 8.33 nM 2.55% | 100 nM 0.04% | 833.33 nM 2.08% | 10000 nM 2.55%

COc1c(OCCCN2CCOCC2)ccc2c1N=C(NC(=O)c1cnc(N)nc1)N1CCN=C21 [copanlisib]
inactive: 1 nM -2.48% | 8.33 nM -1.99% | 100 nM -3.58% | 833.33 nM -5.18% | 10000 nM -12.2%

O=C(O)c1cn(-c2ccc(F)cc2)c2cc(N3CCNCC3)c(F)cc2c1=O [sarafloxacin]
inactive: 1 nM -2.73% | 8.33 nM -5.26% | 100 nM -3.5% | 833.33 nM -5.86% | 10000 nM -4.93%

COc1cc(OC)c(NC(=O)Nc2cc(C)on2)cc1Cl
inactive: 1 nM 2.33% | 8.33 nM 0.81% | 100 nM 1.57% | 833.33 nM 4.04% | 10000 nM 2.62%

OCCN1CCN(CCCN2c3ccccc3C=Cc3ccccc32)CC1 [opipramol]
inactive: 1 nM 2.92% | 8.33 nM 1.37% | 100 nM 1.62% | 833.33 nM -1.41% | 10000 nM -3.08%

CNC[C@H](O)c1cccc(O)c1 [phenylephrine]
inactive: 1 nM 0.59% | 8.33 nM 1.75% | 100 nM -0.82% | 833.33 nM 0.14% | 10000 nM -0.09%

O=C(O)c1ccc2c(c1)nc(Nc1cccc(Cl)c1)c1ccncc12
inactive: 1 nM -2.63% | 8.33 nM 0.18% | 100 nM -2.24% | 833.33 nM 0.52% | 10000 nM -1.33%

N=C(N)N/N=C/c1c(Cl)cccc1Cl [guanaben-acetate]
inactive: 1 nM -2.82% | 8.33 nM -0.46% | 100 nM -3.74% | 833.33 nM -2.55% | 10000 nM -1.82%

CO[C@H]1CC[C@H](N(c2cc(C3=CCCCC3)sc2C(=O)O)C(=O)[C@H]2CC[C@H](C)CC2)CC1
inactive: 1 nM 0.5% | 8.33 nM 0.07% | 100 nM -0.07% | 833.33 nM 0.31% | 10000 nM 0.21%

CCCCCCCC/C=C/CCCCCCCC(=O)OC[C@H]1O[C@@H](n2ccc(N)nc2=O)C(F)(F)[C@@H]1O [gemcitabine-elaidate]
inactive: 1 nM -0.31% | 8.33 nM -0.77% | 100 nM -1.9% | 833.33 nM 0.35% | 10000 nM 3%

COCCOCCOc1ccc(C2=N[C@@](C)(C(=O)O)CS2)c(O)c1
inactive: 1 nM -1.16% | 8.33 nM 1.76% | 100 nM 1.19% | 833.33 nM 1.75% | 10000 nM 2.16%

OC[C@H]1O[C@@H](Oc2cc(O)cc(/C=C/c3ccc(O)cc3)c2)[C@H](O)[C@@H](O)[C@@H]1O [polydatin]
inactive: 1 nM -1.01% | 8.33 nM -1.06% | 100 nM 1.77% | 833.33 nM 9.49% | 10000 nM 2.31%
